Here are results for 13 compounds from PubChem BioAssay (NCI).

This is part of a sample that, as a whole, favours compounds with a hit. Of some 83,000 tested, about 20% had one in any assay.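 Note: values are percent growth. 100 is the growth of untreated cells, values between 100 and 0 indicate rising inhibition; between -100 and 0 indicates cell death.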 Values without a mark were called inactive. Calls of active or inactive are those of the source. The calls were made as follows: active = growth percent below 10; inactive = the rest.

Test systems include SR leukemia; RPMI-8226 leukemia; OVCAR-8 ovarian; OVCAR-5 ovarian; OVCAR-4 ovarian; SK-OV-3 ovarian; IGROV1 ovarian; OVCAR-3 ovarian; HS 578T breast; NCI/ADR-RES ovarian.
Holding throughout (assay): NCI-60 one-dose screen, 48 h (100 = growth as untreated, 0 = no growth, -100 = all killed)
Details in all cases: 10 µM unless noted

For the compound `O=c1oc2c(cnc3ccccc32)cc1-c1cccs1`, the growth is 103% in the test with SR leukemia; 103% in the test on RPMI-8226 leukemia; 100% in the test on OVCAR-8 ovarian; 108% with OVCAR-5 ovarian; 100% in the test with OVCAR-4 ovarian; 106% in the test on SK-OV-3 ovarian. Moreover, the growth is 99.7% in the test on IGROV1 ovarian, 119% in the test with OVCAR-3 ovarian, 99% in the test with HS 578T breast and 104% with NCI/ADR-RES ovarian.

In the case of `O=C(CN1CCN(c2cc3c(cc2F)c(=O)c(C(=O)O)cn3C2CC2)CC1)N/N=C/c1ccncc1`, the growth was 107% in the test with SR leukemia; 93.2% in the test on RPMI-8226 leukemia; 97.5% in the test with OVCAR-8 ovarian; 98.2% in the test with OVCAR-5 ovarian; 98.9% with OVCAR-4 ovarian; 102% with SK-OV-3 ovarian. The growth in the test with IGROV1 ovarian is 108%; in the test on OVCAR-3 ovarian it was 96.9%; in the test on HS 578T breast, 101%; in the test on NCI/ADR-RES ovarian, 107%.

For `CCOC(=O)c1c(C)nn(CC(O)c2ccccc2)c1NC(=O)Nc1cccc(F)c1` (stereo not given), the growth is 93% in the test on SR leukemia; 80.8% in the test on RPMI-8226 leukemia; 93.1% in the test on OVCAR-8 ovarian; 84.8% in the test on OVCAR-5 ovarian; 83.6% with OVCAR-4 ovarian; 85.2% in the test on SK-OV-3 ovarian. The growth in the test on IGROV1 ovarian is 90%; in the test on OVCAR-3 ovarian it was 95.6%; in the test on HS 578T breast, 71.4%; with NCI/ADR-RES ovarian it was 90.9%.

As to `Cn1c(=O)c2c(c3ccccc31)OC(N)=C(C#N)C21C(=O)c2ccccc2C1=O`, the growth in the test on SR leukemia was 105%; in the test on RPMI-8226 leukemia, 94.8%; with OVCAR-8 ovarian, 97.5%; in the test on OVCAR-5 ovarian, 98%; in the test on OVCAR-4 ovarian, 92.4%; with SK-OV-3 ovarian it was 90.8%. Besides, the growth in the test on IGROV1 ovarian is 92.4%; with OVCAR-3 ovarian, 98.7%; with HS 578T breast, 81.5%; with NCI/ADR-RES ovarian, 103%.

In the case of `CCOC(=O)NN1CC(O)=C(c2nc(-c3ccc(Br)cc3)cs2)C1=N`, the growth with SR leukemia was 61.4%; in the test on RPMI-8226 leukemia, 115%; in the test on OVCAR-8 ovarian it was 97%; with OVCAR-5 ovarian it was 89.5%; with OVCAR-4 ovarian, 118%; in the test with SK-OV-3 ovarian it was 108%. Moreover, the growth in the test on IGROV1 ovarian was 53%; with OVCAR-3 ovarian, 99.9%; in the test on HS 578T breast it was 110%; in the test with NCI/ADR-RES ovarian it was 108%.

Regarding `N=c1c2c(=N)n3c(nc2nc2n1-c1ccccc1Sc1ccccc1-2)sc1cc(Cl)ccc13`, the growth in the test with SR leukemia is 25.9%; with RPMI-8226 leukemia, 14.5%; with OVCAR-8 ovarian, 26.5%; in the test with OVCAR-5 ovarian it was 92.2%; in the test with OVCAR-4 ovarian it was 8.65% (active); in the test with SK-OV-3 ovarian it was 49.6%. Moreover, the growth is 38.7% in the test on IGROV1 ovarian, 7.88% (active) in the test on OVCAR-3 ovarian, 32% in the test with HS 578T breast and 30.1% in the test on NCI/ADR-RES ovarian.

Consider `CCC(CC)(N(CC(=O)O)CC(=O)O)C(CC)(CC)N(CC(=O)O)CC(=O)O`, for which the growth in the test with SR leukemia is 93.7%; in the test with RPMI-8226 leukemia it was 82.7%; in the test with OVCAR-8 ovarian it was 101%; in the test with OVCAR-5 ovarian, 117%; with OVCAR-4 ovarian, 101%; in the test with SK-OV-3 ovarian it was 104%. The growth with IGROV1 ovarian is 116%; with OVCAR-3 ovarian, 121%; in the test on HS 578T breast it was 118%; in the test on NCI/ADR-RES ovarian, 107%.

As to `CC(C)c1ccc(-n2c(=S)[nH]c3sc4c(c3c2=O)CCC(=O)C4)cc1`, the growth is 50% in the test with SR leukemia; 15.9% in the test with RPMI-8226 leukemia; 49.9% in the test on OVCAR-8 ovarian; 68.2% in the test with OVCAR-5 ovarian; 46.5% in the test with OVCAR-4 ovarian; 84.3% with SK-OV-3 ovarian. Besides, the growth in the test on IGROV1 ovarian is 63.1%; in the test with OVCAR-3 ovarian, 53%; in the test on HS 578T breast, 32.4%; with NCI/ADR-RES ovarian, 44%.

Consider `COc1cc(-c2cc(-c3ccc(Nc4ncnc5cc(Cl)ccc45)cc3)nc(N3CCN(C)CC3)n2)cc(OC)c1OC`, for which the growth with SR leukemia is 42.7%; in the test on RPMI-8226 leukemia it was 76.2%; in the test on OVCAR-8 ovarian it was 35.1%; in the test on OVCAR-5 ovarian, 103%; in the test with OVCAR-4 ovarian, 58.9%; with SK-OV-3 ovarian, 114%. Further, the growth in the test with IGROV1 ovarian was 81.3%; with OVCAR-3 ovarian, 105%; in the test on HS 578T breast, 73.2%; in the test on NCI/ADR-RES ovarian, 85.3%.

As to `Cc1[nH]c(/C=C/C(=O)c2ccc(C(F)(F)F)c(F)c2)c(C)c1C(=O)NCC(C)C`, the growth in the test on SR leukemia is 85.6%; in the test on RPMI-8226 leukemia, 95.8%; in the test on OVCAR-8 ovarian, 89.4%; in the test on OVCAR-5 ovarian, 101%; in the test on OVCAR-4 ovarian, 101%; in the test with SK-OV-3 ovarian, 105%. Besides, the growth with IGROV1 ovarian is 107%; in the test on OVCAR-3 ovarian, 112%; in the test with HS 578T breast it was 97.9%; with NCI/ADR-RES ovarian, 98.9%.

For the compound `CC(=O)N/C(=C1/OC(C(O)C(O)C(O)CO)CN1C)[P+](c1ccccc1)(c1ccccc1)c1ccccc1` (stereo not given), the growth with SR leukemia was 95.3%; in the test with RPMI-8226 leukemia, 99.7%; with OVCAR-8 ovarian, 102%; with OVCAR-5 ovarian it was 99.5%; in the test with OVCAR-4 ovarian it was 97.2%; with SK-OV-3 ovarian it was 93.8%. Besides, the growth was 101% in the test with IGROV1 ovarian, 112% in the test with OVCAR-3 ovarian, 114% in the test on HS 578T breast and 101% in the test with NCI/ADR-RES ovarian.

With `Cc1cc(N2CCCCC2)nc(N2CCN(CC(=O)Nc3ccc4c(ccn4Cc4ccccc4)c3)CC2)n1`, the growth was 64% in the test on SR leukemia; 53.4% with RPMI-8226 leukemia; 36.6% in the test with OVCAR-8 ovarian; 88.7% with OVCAR-5 ovarian; 54.2% in the test on OVCAR-4 ovarian; 62.3% in the test on SK-OV-3 ovarian. The growth was 64.5% with IGROV1 ovarian, 68.7% in the test with OVCAR-3 ovarian, 66.7% with HS 578T breast and 47.9% in the test with NCI/ADR-RES ovarian.

Regarding `O=C1/C(=C/c2ccc(Br)cc2)COc2ccc(O)c(O)c21`, the growth with SR leukemia is 6.26% (active); with RPMI-8226 leukemia, -33.5% (active); in the test with OVCAR-8 ovarian, 6.31% (active); in the test with OVCAR-5 ovarian it was -59.8% (active); with OVCAR-4 ovarian, 15.6%; with SK-OV-3 ovarian, 58.8%. In addition, the growth was -45.7% (active) in the test on IGROV1 ovarian, -91.5% (active) with OVCAR-3 ovarian, 11.9% in the test on HS 578T breast and 3.52% (active) with NCI/ADR-RES ovarian.
